Test results from PubChem BioAssay AID932 (The Scripps Research Institute Molecular Screening Center, 2007).
About 5,100 (2.5%) of roughly 200,000 compounds were called active.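 Rule for the calls: active = activation above the screen-wide mean activation plus 3 SD (cut at about 130% in these data); inactive = the rest.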 The full list was thinned out, with actives kept by preference.

Assay: STAT1 signaling activators, primary screen, cell-based, HTS, luciferase reporter (AID 932);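 note: raw ratio to IFN-gamma control signal so 100% means no change and 0% no light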
Conditions: NIH 3T3 STAT1-luciferase reporter, IFN-gamma, luminescence; at 5.5 µM; stronger effect = higher value; 100% = IFN-gamma alone, no compound

Activation (% of control), active:
CCCC(=O)N1c2ccc(-c3csc(N)n3)cc2CC1C (centres undefined) 150%
CC(C)Cc1cc(C(=O)NCCc2ccccc2)no1 130%
N/C(=N\OC(=O)Cc1ccc([N+](=O)[O-])cc1)c1ccccn1 139%
COc1ccc(N=Cc2c(O)[nH]c3ccccc23)cc1OC 145%
Cc1ccc(C(=O)NC(=S)Nc2ccccc2C)cc1 130%
COc1ccc(NC(=O)/C(Cl)=C(/Cl)S(=O)Cc2ccc(C)cc2)cn1 (centres undefined) 222%

Activation (% of control), inactive:
O=C(Cn1nnc(-c2ccccc2)n1)NCc1ccccc1 100%
COc1ccc(C(=O)CSc2nnnn2C)c(OC)c1 107%
Cc1occc1C(=O)Nc1nnc(C2CCCCC2)s1 107%
O=C(O)CCCCCNc1ncnc2ccc(Br)cc12 104%
COc1ccc2nc(/N=C(\N)NC(=O)Nc3ccccc3)nc(C)c2c1 104%
Cn1cc(CN2CCC(C(O)CCc3ccccc3)CC2)c(-c2ccccc2F)n1 (centres undefined) 97.4%
CCS(=O)(=O)n1nc(-c2ccc(OC)cc2)nc1SC 112%
COc1ccc(NC(=O)N2CCCC(c3nc(-c4ccc(F)cc4)no3)C2)cc1 (centres undefined) 102%
O=C(CCN1CCCCC1)N=Nc1c(O)[nH]c2ccccc12 93.5%
CC1CN(S(=O)(=O)c2ccc(C(=O)NN3CCN(C)CC3)cc2)CC(C)O1 (centres undefined) 100%
CCOC(=O)/C=c1\s/c(=C\c2ccc(C#N)cc2)c(=O)n1CC(=O)Nc1cccc(C)c1C 102%
O=C(/C=C/c1ccco1)Nc1cccc(-c2nc3ccccc3[nH]2)c1 119%
COc1ccc(NC(=S)Nc2ccccc2Cl)cn1 88.6%
Cc1ccc(NC(=O)CCOc2ccccc2)cc1S(=O)(=O)Nc1ccccc1Cl 98.8%
O=C(O)Cc1ccc(NC(=O)c2cccs2)cc1 89.8%
Cc1ccc(NC(=O)CSc2nnc(COc3ccccc3C)o2)cc1 103%
CCn1c(CSc2nc(C)cc(C)n2)nnc1SCC(N)=O 103%
CCCn1nc(C(=O)N2CCCc3ccccc32)c2ccccc2c1=O 97.4%
Cc1c(NC(=O)Nc2ccccc2)cccc1[N+](=O)[O-] 83.6%
Cc1ccccc1-n1cc(CNC(=O)CC2C(=O)NCCN2C/C=C/c2ccccc2)cn1 (centres undefined) 100%
CCn1nc(C)c(CN2CCN(Cc3ccc(OC)c(C)c3C)C(CCO)C2)c1C (centres undefined) 98.9%
COc1ccc(CCNC(=O)COC(=O)/C=C/c2cccs2)cc1OC 90.8%
COC(=O)C1=C(C(=O)OC)C(c2cc([N+](=O)[O-])ccc2O)c2sc(=O)[nH]c2S1 (centres undefined) 98.4%
